The text below walks through data of PubChem BioAssay.

A short description of test [1]: antimalarial activity against Dd2 strain (AID 2302;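 active = growth inhibition above 50% at the single 2 µM test dose, taken to imply half-maximal potency below 2 µM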;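 note: 0% = DMSO untreated growth and 100% = chloroquine plus artemisinin killed control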). The following applies: P. falciparum Dd2 in RBCs, LDH growth readout, 72 h; at 2 µM; hits give high values.
Test [2] can be described thus: human hepatoma cell viability loss – ATP luminescence, cytotoxicity control for P. falciparum antimalarial project, primary screen (AID 2303;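 active = inhibition above 50%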;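 note: 0% = DMSO wells and 100% = digitonin-killed cells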). To be noted: HepG2 viability, 24-48 h, at 10 µM, hits give high values.
Test [3] concerns the target L-lactate dehydrogenase (Plasmodium falciparum (isolate CDC / Honduras)) (UniProt Q27743). The experiment in a line: PfLDH activity inhibition – cell lysate, 3D7 strain, counter-screen for P. falciparum growth inhibition project (AID 2304).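 Note: 0% = vehicle and 100% = reference inhibitor.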 The following applies: P. falciparum 3D7 crude extract, LDH APAD/NBT absorbance; at 2 µM; hits give high values. (Counterscreens check selectivity or assay interference.)

Test [4] is described as follows: inhibition of 3D7 malaria parasite growth – strain 3D7 (AID 2306).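 Note: 0% = DMSO wells and 100% = chloroquine plus artemisinin control wells.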 The following applies: P. falciparum 3D7 erythrocytic growth, LDH absorbance, 72 h; at 2 µM; hits give high values.
The target in test [5] is Calcium-dependent protein kinase 1 (Plasmodium falciparum (isolate 3D7)) (UniProt P62344). Briefly: PfCDPK1 kinase inhibitors, biochemical, TCAMS library (AID 1159585; cut-off not given, nearly all actives have IC50 up to about 0.98 µM;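 note: inhibitors leave more ATP so luminescence rises with inhibition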). To be noted: recombinant PfCDPK1, Kinase-Glo ATP depletion luminescence. For orientation: Kinase-Glo measures the ATP left after a reaction by luminescence.
Test [6] concerns the target Plasmodium falciparum protein kinase 6 (PK6, PF3D7_1337100) (UniProt Q8IDW1). The experiment in a line: PfPK6 kinase inhibitors, biochemical, TCAMS library (AID 1159586). To be noted: recombinant PfPK6, Kinase-Glo ATP depletion luminescence.
Test [7] deals with Protein kinase 7 (PK7), Plasmodium falciparum 3D7 (PF3D7_0213400) (UniProt Q7YTF7). Briefly: inhibition of Plasmodium PK7 catalytic activity – biochemical, TCAMS antimalarial set, Kinase-Glo luminescence (AID 1159587). The following applies: recombinant PfPK7, Kinase-Glo ATP depletion luminescence.
Test [8] has as its target Calcium-dependent protein kinase 4 (Plasmodium falciparum (isolate 3D7)) (UniProt Q8IBS5). The experiment in a line: PfCDPK4 kinase inhibitors, biochemical, TCAMS library (AID 1159588; cut-off not given, nearly all actives have IC50 up to about 0.91 µM). The following applies: recombinant PfCDPK4, Kinase-Glo ATP depletion luminescence.

Broadly, the inhibition is the drop in the measured response relative to a control, in per cent.

Values without a mark were called inactive. For part of these data: Measured potencies and affinities stand elsewhere. The source made the active and inactive calls. Unless noted, the rule behind the calls is not given here.

Calcium-dependent protein kinase 4 (Plasmodium falciparum (isolate 3D7)), sequence (Q8IBS5 whole entry, looked up): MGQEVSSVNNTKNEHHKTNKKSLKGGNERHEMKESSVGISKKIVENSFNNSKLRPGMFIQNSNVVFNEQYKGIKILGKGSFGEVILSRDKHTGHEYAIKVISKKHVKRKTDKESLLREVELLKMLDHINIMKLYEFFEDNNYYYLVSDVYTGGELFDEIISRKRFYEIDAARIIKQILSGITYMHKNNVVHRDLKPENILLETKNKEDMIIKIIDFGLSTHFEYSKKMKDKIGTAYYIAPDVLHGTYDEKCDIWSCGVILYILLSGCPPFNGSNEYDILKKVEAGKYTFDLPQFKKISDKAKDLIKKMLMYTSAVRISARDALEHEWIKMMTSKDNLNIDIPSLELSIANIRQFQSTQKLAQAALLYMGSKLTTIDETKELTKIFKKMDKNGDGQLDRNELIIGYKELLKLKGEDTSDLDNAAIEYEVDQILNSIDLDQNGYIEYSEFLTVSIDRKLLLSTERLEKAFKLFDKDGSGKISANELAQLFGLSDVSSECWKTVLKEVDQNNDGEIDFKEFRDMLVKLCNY
Protein kinase 7 (PK7), Plasmodium falciparum 3D7 (PF3D7_0213400), sequence (Q7YTF7 1-343): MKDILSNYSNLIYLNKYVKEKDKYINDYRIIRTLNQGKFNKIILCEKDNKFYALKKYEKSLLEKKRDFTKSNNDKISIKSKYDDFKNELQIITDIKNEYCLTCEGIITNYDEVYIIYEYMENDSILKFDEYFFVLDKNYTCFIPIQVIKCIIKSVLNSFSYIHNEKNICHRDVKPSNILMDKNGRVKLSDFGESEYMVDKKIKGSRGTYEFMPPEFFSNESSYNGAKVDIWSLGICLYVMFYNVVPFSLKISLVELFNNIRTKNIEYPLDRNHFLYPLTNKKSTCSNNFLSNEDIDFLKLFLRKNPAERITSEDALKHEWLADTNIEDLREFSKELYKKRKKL
Plasmodium falciparum protein kinase 6 (PK6, PF3D7_1337100), sequence (Q8IDW1 1-305): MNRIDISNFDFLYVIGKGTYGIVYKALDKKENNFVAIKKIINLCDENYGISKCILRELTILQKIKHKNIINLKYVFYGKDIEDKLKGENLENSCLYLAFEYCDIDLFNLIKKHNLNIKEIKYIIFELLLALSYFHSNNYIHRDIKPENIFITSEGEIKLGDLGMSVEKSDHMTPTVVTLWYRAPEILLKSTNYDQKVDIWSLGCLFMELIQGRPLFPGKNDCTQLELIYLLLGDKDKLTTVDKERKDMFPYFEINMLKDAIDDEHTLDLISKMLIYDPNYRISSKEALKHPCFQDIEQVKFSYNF
L-lactate dehydrogenase (Plasmodium falciparum (isolate CDC / Honduras)), sequence (Q27743 whole entry, looked up): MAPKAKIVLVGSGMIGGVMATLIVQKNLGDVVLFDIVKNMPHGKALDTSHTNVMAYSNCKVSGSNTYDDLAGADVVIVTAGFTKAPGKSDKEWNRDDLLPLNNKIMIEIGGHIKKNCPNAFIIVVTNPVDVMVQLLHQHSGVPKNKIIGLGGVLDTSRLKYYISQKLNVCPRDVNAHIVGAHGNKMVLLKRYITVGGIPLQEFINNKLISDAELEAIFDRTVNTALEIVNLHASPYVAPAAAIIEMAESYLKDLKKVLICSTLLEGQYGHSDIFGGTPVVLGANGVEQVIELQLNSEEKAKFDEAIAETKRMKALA
Calcium-dependent protein kinase 1 (Plasmodium falciparum (isolate 3D7)), sequence (P62344 whole entry, looked up): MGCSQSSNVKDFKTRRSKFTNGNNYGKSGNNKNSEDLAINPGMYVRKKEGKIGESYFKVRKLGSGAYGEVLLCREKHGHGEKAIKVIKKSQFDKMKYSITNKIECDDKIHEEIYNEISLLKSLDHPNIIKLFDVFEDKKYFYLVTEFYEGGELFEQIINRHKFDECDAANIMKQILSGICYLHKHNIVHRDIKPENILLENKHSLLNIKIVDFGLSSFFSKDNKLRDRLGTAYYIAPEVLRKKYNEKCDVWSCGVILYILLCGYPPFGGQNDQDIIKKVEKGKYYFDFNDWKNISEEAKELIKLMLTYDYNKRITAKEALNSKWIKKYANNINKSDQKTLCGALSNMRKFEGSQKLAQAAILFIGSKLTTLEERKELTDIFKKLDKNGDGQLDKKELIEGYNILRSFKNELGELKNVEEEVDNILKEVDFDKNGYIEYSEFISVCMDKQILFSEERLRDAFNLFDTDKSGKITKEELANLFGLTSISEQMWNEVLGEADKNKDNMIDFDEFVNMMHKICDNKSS

As for `CCOc1ccc(-c2nonc2NC(=O)c2ccco2)cc1OCC`, the growth inhibition in test [1] was 77% (active); in test [4], 97% (active). The figures for the inhibition in test [2] and in test [3] were 3% and -1%, respectively. Also, the result in test [5], in test [6], in test [7] and in test [8] was inactive.

Take `Cc1cc(N)c2cc(NC(=O)/C=C/c3ccc([N+](=O)[O-])cc3)ccc2n1`: the growth inhibition was 80% (active) in test [1] and 100% (active) in test [4]. Besides, the inhibition is 76% (active) in test [2] and -2% in test [3]. For the same compound, the result in test [5], in test [6], in test [7] and in test [8] was inactive.

For `COc1ccc(CCn2c(C3CCCCC3)nc3oc4ccccc4c(=O)c3c2=O)cc1`, the growth inhibition in test [1] is 66% (active); in test [4], 91% (active). Also, the figures for the inhibition in test [2] and in test [3] were 12% and -2%, respectively. Further, the outcome in test [5], in test [6], in test [7] and in test [8] was inactive.

Take `Cc1nn(CCOC(=O)NC(NCC2COc3ccccc3O2)C(Cl)(Cl)Cl)cc1[N+](=O)[O-]` (stereo not drawn): the growth inhibition in test [1] and in test [4] was 99% (active) in each case. Besides, the values for the inhibition in test [2] and in test [3] were -9% and 2%, respectively. Moreover, the result in test [5], in test [6], in test [7] and in test [8] was inactive.

As to `CCCc1ccc(NC(=O)c2ccc(CN3CCCN(Cc4cccc(O)c4)CC3)cc2)cc1`, the growth inhibition is 63% (active) in test [1] and 101% (active) in test [4]. Besides, the results for the inhibition in test [2] and in test [3] were 51% (active) and -1%, respectively. Moreover, the result in test [5], in test [6], in test [7] and in test [8] was inactive.

On to `Cc1ccccc1CNc1nccc(NCCC(=O)Nc2ccccc2)n1`, for which the growth inhibition in test [1] was 15%; in test [4], 90% (active). Further, the inhibition was 16% in test [2] and -3% in test [3]. Besides, the outcome in test [5], in test [6], in test [7] and in test [8] was inactive.

Consider `O=C(c1cc(OC(F)(F)F)ccc1O)N1CCN(c2ccccc2)CC1`, for which the results for the growth inhibition in test [1] and in test [4] were 1% and 88% (active), respectively. The inhibition in test [2] was -10%; in test [3], -4%. Besides, the result in test [5], in test [6], in test [7] and in test [8] was inactive.

Consider `Cc1ccc(Nc2ccnc3ccc(C(F)(F)F)cc23)cc1O`, for which the growth inhibition is 69% (active) in test [1] and 102% (active) in test [4]. Besides, the results for the inhibition in test [2] and in test [3] were 23% and -6%, respectively. The outcome in test [5], in test [6], in test [7] and in test [8] was inactive.

On to `O=C(Cc1ccc(NC(=O)c2ccc(O)c(-c3ccc(Cl)c(Cl)c3)c2)cc1)NCCN1CCOCC1`, for which the growth inhibition is 24% in test [1] and 94% (active) in test [4]. For the same compound, the values for the inhibition in test [2] and in test [3] were 10% and 4%, respectively. In addition, the outcome in test [5], in test [6], in test [7] and in test [8] was inactive.

In the case of `NC(=NCCCc1ccccc1)c1cccc(C(N)=NCCCc2ccccc2)n1`, the values for the growth inhibition in test [1] and in test [4] were -1% and 98% (active), respectively. Also, the inhibition is 44% in test [2] and -6% in test [3]. The outcome in test [5], in test [6], in test [7] and in test [8] was inactive.

`O=C(Nc1ccc(F)cc1)NC1CCN(c2ccnc3cc(Cl)ccc23)C1` (stereo not drawn): the growth inhibition was 67% (active) in test [1] and 101% (active) in test [4]. For the same compound, the figures for the inhibition in test [2] and in test [3] were 17% and 2%, respectively. Besides, the result in test [5], in test [6], in test [7] and in test [8] was inactive.

As to `O=C(/C=C/c1ccccc1F)NC1CCC(CCN2CCc3ccc(-c4cccnc4)cc3CC2)CC1` (stereo not drawn), the figures for the growth inhibition in test [1] and in test [4] were 5% and 92% (active), respectively. In addition, the inhibition in test [2] was 34%; in test [3] it was -4%. In addition, the outcome in test [5], in test [6], in test [7] and in test [8] was inactive.

Take `COc1ccc2nccc([C@@H](O)CN3CCC(NCCOc4ccccc4[N+](=O)[O-])CC3)c2c1`: the growth inhibition in test [1] is 98% (active); in test [4], 100% (active). Moreover, the inhibition in test [2] is 4%; in test [3] it was -2%. The outcome in test [5], in test [6], in test [7] and in test [8] was inactive.

As to `COc1ccc(C2CCN(C#N)C2)cc1OC1CCCC1` (stereo not drawn), the results for the growth inhibition in test [1] and in test [4] were 97% (active) and 102% (active), respectively. For the same compound, the inhibition in test [2] was 9%; in test [3], 2%. The result in test [5], in test [6], in test [7] and in test [8] was inactive.

`CN1Cc2cc(NC(=O)/C=C/c3ccccc3Cl)ccc2C(C)(C)C1`: the growth inhibition in test [1] is 96% (active); in test [4], 99% (active). In addition, the inhibition is 12% in test [2] and -3% in test [3]. The outcome in test [5], in test [6], in test [7] and in test [8] was inactive.

On to `Cc1cc(N2CC=CCC2)nc(/N=C(\N)Nc2ccc(Br)cc2)n1`, for which the growth inhibition in test [1] was 41%; in test [4] it was 98% (active). The inhibition in test [2] was 10%; in test [3], -3%. Also, the outcome in test [5], in test [6], in test [7] and in test [8] was inactive.

Regarding `COc1ccc(N2CCN(CCCOc3ccc(NC(=O)c4cc(Cl)cc(Cl)c4)cc3)CC2)c(OC)c1`, the growth inhibition in test [1] is 41%; in test [4], 100% (active). Further, the inhibition in test [2] was 38%; in test [3], 2%. Moreover, the result in test [5], in test [6], in test [7] and in test [8] was inactive.

Regarding `N#Cc1ccc(-c2nc(CO)c(C(=O)NCCCCN3CCC(c4ccc5c(c4OCC(N)=O)CCCC5)CC3)s2)cc1`, the growth inhibition in test [1] is -1%; in test [4] it was 92% (active). Moreover, the results for the inhibition in test [2] and in test [3] were 9% and 4%, respectively. The outcome in test [5], in test [6], in test [7] and in test [8] was inactive.

In the case of `CC(C)(C)c1ccc(NC(=O)Nc2ccc(Cn3ncc(N4CCCNCC4)c(Cl)c3=O)cc2)cc1`, the figures for the growth inhibition in test [1] and in test [4] were 33% and 95% (active), respectively. The inhibition was -4% in test [2] and -7% in test [3]. Moreover, the outcome in test [5], in test [6], in test [7] and in test [8] was inactive.

As to `O=C(Nc1ccsc1C(=O)NC1CCCCC1)c1ccc(F)cc1`, the growth inhibition in test [1] is 11%; in test [4], 86% (active). The inhibition in test [2] is 3%; in test [3], 6%. Besides, the outcome in test [5], in test [6], in test [7] and in test [8] was inactive.

On to `O=C(C(=O)c1ccc(Nc2ccnc3cc(-c4ccccn4)ccc23)cc1)c1ccccc1`, for which the growth inhibition was 34% in test [1] and 93% (active) in test [4]. Also, the inhibition is 22% in test [2] and -4% in test [3]. In addition, the outcome in test [5], in test [6], in test [7] and in test [8] was inactive.
